The entries come from a sample that favours hits as a whole.
B2AR arrestin ag – agonists recruiting beta-arrestin to human beta2-adrenergic receptor; P07550; HTLA Tango cells, beta-arrestin recruitment, luciferase luminescence, 18 h; Potency, µM (series often up to 46.1 µM), hits mostly activators; 44,000 tested, under 10 active; AID 1347077
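Ligand-induced beta-arrestin recruitment to recombinant beta2-AR is measured via a tTA-driven luciferase reporter in Tango cells after 18 hr compound exposure at 37 degrees C. Concentrations span up to 46 microM.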
GALK inhibitor – inhibits human galactokinase. P51570. recombinant GALK, Kinase-Glo ATP luminescence, 1 h. Potency, µM (top dose mostly 57.5 µM), usual class: inhibitors. 44,000 tested, under 10 active
Target sequence (P51570 whole entry, looked up): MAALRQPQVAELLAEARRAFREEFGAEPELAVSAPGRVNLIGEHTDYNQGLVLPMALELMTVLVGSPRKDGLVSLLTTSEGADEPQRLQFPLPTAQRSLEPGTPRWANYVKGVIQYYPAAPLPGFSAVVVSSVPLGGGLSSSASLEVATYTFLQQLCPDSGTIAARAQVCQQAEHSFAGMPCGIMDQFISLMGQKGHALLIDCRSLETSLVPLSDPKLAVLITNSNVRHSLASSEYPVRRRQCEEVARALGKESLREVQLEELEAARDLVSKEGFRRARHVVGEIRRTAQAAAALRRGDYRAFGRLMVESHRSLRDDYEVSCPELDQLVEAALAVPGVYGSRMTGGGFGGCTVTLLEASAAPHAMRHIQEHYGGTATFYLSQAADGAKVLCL
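Compounds were pinned into ATP buffer, then GALK-galactose mix was added (final 5 nM enzyme, 35 uM ATP, 100 uM galactose, pH 8.0). After 1 h at room temperature, Kinase-Glo Plus was added and luminescence read.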
TSG101-PTAP inh – TSG101-PTAP interaction inhibition, HIV-1 budding. Fluorescence polarization, FITC-PTAP peptide/Tsg101, 20 min. Potency, µM (titrated, usually from 115 µM), hits mostly inhibitors. 44,000 tested, under 10 active
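Compounds pinned into 10 uM Tsg101 binding domain, then 50 nM FITC-PTAP peptide added in pH 7.5 HEPES buffer; FP read after 20 min, room temperature. Total S+P intensity flags fluorescent compounds; active cut-off <25 µM, efficacy <60%.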
Hits are given with their value; . = inactive; ? = inconclusive. The call rests on the fitted dose curve; in most records, active means well fitted curve in the direction sought with a large enough effect; inconclusive means small, poorly fitted or top-dose-only effect, or another doubt; inactive means no such curve, though single readings can be large; an effect the other way counts as inactive or inconclusive.

SMILES	B2AR arrestin ag	GALK inhibitor	TSG101-PTAP inh
Cc1cccc(CN2C(=O)c3ccccc3Sc3ccc(C(=O)N4CCCC4)cc32)c1	?	.	.
Cc1cccc(N2CCN(C(=O)Cn3c(C)c4cnn(-c5ccccc5)c(=O)c4c3C)CC2)c1C	.	.	.
Cc1csc2nc(COc3ccc(NC(=O)C(C)C)cc3)cc(=O)n12	.	.	.
Cc1ccccc1Nc1ncnc2c1cnn2C	.	.	.
COc1ccc(NC(=O)C(Cc2ccccc2)NS(=O)(=O)c2ccc3c(c2)CCC(=O)N3)c(OC)c1 (stereo unspecified)	.	.	.
CCN(C(=O)Cn1nc(Cc2cccnc2)c2ccccc2c1=O)c1cc(C)ccc1C	.	.	.
COc1cc2ccccc2cc1C(=O)Nc1ccc2oc(-c3cc(Br)ccc3Cl)nc2c1	.	.	.
Cc1cc(C)c(NC(=O)C(C)n2nnc3sc4c(c3c2=O)CCCC4)c(C)c1 (stereo unspecified)	.	.	.
O=C(CSc1nc2c([nH]c3ccccc32)c(=O)n1-c1cccc(Cl)c1)NCC1CCCO1 (stereo unspecified)	.	.	.
COc1cc(NS(=O)(=O)c2ccc3oc(=O)c4ncn(C)c4c3c2)cc(OC)c1	.	.	.
Cc1ccc2c(c1)N(C(=O)N1CCC(C(=O)NCc3ccco3)CC1)CC(C)O2 (stereo unspecified)	.	.	.
CCSc1ncc(Cl)c(C(=O)Nc2ccc(S(=O)(=O)Nc3nccc(C)n3)cc2)n1	.	.	.
O=C(CC1C(=O)N(c2ccccc2)C(=O)N1Cc1ccc(F)cc1)Nc1cccc(F)c1 (stereo unspecified)	.	.	.
COc1ccc(N2CCN(Cc3nc4c(c(=O)[nH]c(=O)n4C)n3Cc3ccccc3C)CC2)cc1	.	.	.
CCOc1cc(-c2ccc(OC(=O)c3ccc(C)cc3)c(OC)c2)cc(=O)c2c(C)oc(C)c12	.	?	.
CCOCCOC(=O)c1ccc2c(c1)N(Cc1ccccc1C#N)C(=O)c1ccccc1S2(=O)=O	.	.	.
O=C(CCCn1c(=O)c2cccn2c2cccnc21)Nc1ccccc1Br	.	.	.
COc1cccc(C(=O)Nc2cc(-c3ccccc3)nn2-c2ccccc2)c1	.	.	.
Cc1ccc(C)c(Cn2c(=O)n(-c3ccccc3)c(=O)c3c4c(sc32)CCCC4)c1	.	.	.
Cc1cccc(C)c1OCCn1c(CCNC(=O)C2CCCCC2)nc2ccccc21	.	.	.
CCOc1ccccc1NC(=O)c1c(NCc2cccs2)sc2c1CCCCC2	?	.	.
COc1ccc(C(=O)OC2=C(C(=O)c3ccccc3)N(C)S(=O)(=O)c3ccccc32)cc1OC	.	.	.
Cc1ccc2c(c1)-c1nc(-c3ccccc3)cc(-c3ccccc3)c1CO2	.	.	.
Cc1ccc(C)c(N2CCN(Cc3csc(C)c3C)CC2)c1	.	.	.
Cc1ccccc1CNC(=O)c1ccc(Cn2c(SCc3ccccc3)nc3cccnc32)cc1	.	.	.
SMILES	B2AR arrestin ag	GALK inhibitor	TSG101-PTAP inh
Cc1c(-c2ccc(Cl)cc2)c(=O)oc2c(CN3CCN(C)CC3)c(O)ccc12	.	.	.
COc1ccc(S(=O)(=O)NCCc2sc3nc(-c4ccc(C)cc4)nn3c2C)cc1C	.	.	.
COc1ccc(-c2cc(-c3ccccc3)nc3c2COc2ccc(F)cc2-3)cc1	.	.	.
Cc1ccc(NC(=O)C(NS(=O)(=O)c2ccc3c(c2)CCC(=O)N3)c2ccccc2)cc1C (stereo unspecified)	.	.	.
COc1ccc(-n2nc(C(=O)N(C)c3cccc(C(F)(F)F)c3)c3c4ccccc4n(C)c3c2=O)cc1	.	.	.
CCCCN(c1ccccc1)c1ncnc2c1cnn2-c1ccc(Cl)cc1	.	.	.
CC(C)c1ccc(S(=O)(=O)c2cn(CC(=O)Nc3ccc(F)cc3)c3ccccc3c2=O)cc1	.	.	.
CCCn1c(CCC(=O)Nc2ccc(OCC)cc2)nc2cccnc21	.	.	.
COc1ccc(NC(=O)CSc2oc(-c3ccco3)nc2S(=O)(=O)c2ccccc2)c(OC)c1	.	.	.
CC(C)(C)C(=O)Nc1ccc2nc(SCCOc3ccccc3Cl)sc2c1	.	.	.
CSc1ccc(CNC(=O)C2CCCN(S(=O)(=O)N(C)c3ccc(F)cc3)C2)cc1 (stereo unspecified)	.	.	.
COc1ccc(NC(=O)/C(C#N)=C/c2ccc(C)o2)cc1	.	.	.
COc1cccc(NC(=O)/C(C#N)=C/c2ccc(-c3ccc(C)cc3)o2)c1	.	.	40µM
CCC(=O)N1CCc2cc(Br)cc(S(=O)(=O)CCC(=O)NCc3cccc(OC)c3)c21	.	.	.
Cc1nn(C)c2c1c(C(F)(F)F)cc(=O)n2C(C)C(=O)Nc1ccccc1F (stereo unspecified)	.	.	.
Cc1ccc(N2CCN(C(=O)C3CCN(c4ncnc5c4nc4n5CCCCC4)CC3)CC2)c(C)c1	.	.	.
COc1cc(Cl)c(C)cc1NC(=O)CCCN1C(=O)C(c2ccccc2)Oc2cccnc21 (stereo unspecified)	.	.	.
Cc1cccc(-c2nc3c4ccccc4nc(NCc4ccccc4Cl)n3n2)c1	.	.	.
